Our source for the growth values is PubChem BioAssay (NCI).

This is part of a sample that, as a whole, favours compounds with a hit. Of some 83,000 tested, about 20% had one in any assay.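 Cells were grown in 96-well plates and exposed to the test compound at a single concentration for 48 hours; results are reported as percent growth, with values below 10 considered active.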 Values without a mark were called inactive. The source made the active and inactive calls.

Test systems include NCI-H23 lung; NCI-H226 lung; NCI-H322M lung; HOP-62 NSCLC; NCI-H460 lung; HOP-92 NSCLC; NCI-H522 lung; A549/ATCC NSCLC; 786-0 renal; COLO 205 colon; DU-145 prostate; K-562 leukemia; MDA-MB-231 breast; RXF 393 renal; SF-268 CNS; SF-295 CNS; SF-539 CNS; UACC-257 melanoma; M14 melanoma.
Holding throughout (test): NCI-60 one-dose screen, 48 h (100 = growth as untreated, 0 = no growth, -100 = all killed)
What all share (conditions): 10 µM

As to `NC(=O)C12C(=O)NC(=O)C1(C(=O)O)C21CCCC1` (configuration not stated), the growth in the experiment with NCI-H23 lung was 109%; in the experiment with NCI-H226 lung it was 110%; with NCI-H322M lung, 104%; in the experiment with HOP-62 NSCLC, 110%; in the experiment with NCI-H460 lung, 117%; in the experiment on HOP-92 NSCLC, 102%. Moreover, the growth is 111% with NCI-H522 lung; 99% with A549/ATCC NSCLC; 101% in the experiment on 786-0 renal; 115% with COLO 205 colon; 133% in the experiment with DU-145 prostate; 108% with K-562 leukemia. For the same compound, the growth is 98.9% in the experiment on MDA-MB-231 breast; 122% with RXF 393 renal; 114% in the experiment on SF-268 CNS; 110% in the experiment on SF-295 CNS; 113% in the experiment on SF-539 CNS; 103% in the experiment with UACC-257 melanoma. Besides, the growth in the experiment with M14 melanoma was 105%.
Turning to `N#CC1C=Cc2c(ccc3ccccc23)N1C(=O)c1ccccc1` (configuration not stated), the growth with NCI-H23 lung was 29.8%; in the experiment with NCI-H226 lung it was 12.9%; in the experiment with NCI-H322M lung it was 22.6%; with HOP-62 NSCLC, 50%; in the experiment on NCI-H460 lung, 1.38% (active); in the experiment on HOP-92 NSCLC, 50.6%. For the same compound, the growth was 9.32% (active) with NCI-H522 lung; 26.9% in the experiment on A549/ATCC NSCLC; 34% in the experiment with 786-0 renal; -39.8% (active) with COLO 205 colon; -2.67% (active) in the experiment with DU-145 prostate; 17.2% with K-562 leukemia. Further, the growth with MDA-MB-231 breast was 24.4%; with RXF 393 renal, 5.17% (active); in the experiment with SF-268 CNS, 27.2%; with SF-295 CNS, -19.4% (active); with SF-539 CNS, -7% (active); in the experiment with UACC-257 melanoma, 70.3%. Moreover, in the experiment on M14 melanoma, the growth was 7.78% (active).
As for `CCCCOCC(=O)NC(NP(=O)(N(C)C)N(C)C)C(Cl)(Cl)Cl` (configuration not stated), the growth in the experiment with NCI-H23 lung is 101%; with NCI-H226 lung, 109%; in the experiment with NCI-H322M lung, 127%; in the experiment with HOP-62 NSCLC it was 81.2%; in the experiment on NCI-H460 lung, 110%; with HOP-92 NSCLC it was 97.7%. Further, the growth in the experiment on NCI-H522 lung was 107%; in the experiment on A549/ATCC NSCLC, 102%; with 786-0 renal, 92.5%; in the experiment on COLO 205 colon it was 109%; with DU-145 prostate, 139%; in the experiment on K-562 leukemia, 84.2%. In addition, the growth in the experiment on MDA-MB-231 breast was 121%; in the experiment on RXF 393 renal, 130%; with SF-268 CNS, 122%; in the experiment with SF-295 CNS, 70%; in the experiment on SF-539 CNS, 114%; with UACC-257 melanoma it was 108%. Also, the growth in the experiment on M14 melanoma was 94.3%.
Regarding `Cn1c(N)c(N=Cc2ccccc2)c(=O)n(C)c1=O`, the growth was 103% in the experiment on NCI-H23 lung; 108% in the experiment on NCI-H226 lung; 114% with NCI-H322M lung; 96.3% in the experiment on HOP-62 NSCLC; 114% in the experiment on NCI-H460 lung; 102% in the experiment with HOP-92 NSCLC. The growth with NCI-H522 lung was 101%; in the experiment with A549/ATCC NSCLC, 105%; in the experiment on 786-0 renal, 103%; in the experiment with COLO 205 colon it was 106%; with DU-145 prostate, 124%; in the experiment on K-562 leukemia it was 95.8%. Further, the growth is 98.8% with MDA-MB-231 breast; 121% with RXF 393 renal; 110% in the experiment with SF-268 CNS; 124% with SF-295 CNS; 119% in the experiment with SF-539 CNS; 108% in the experiment with UACC-257 melanoma. In the experiment on M14 melanoma, the growth was 98.7%.
Turning to `COc1cc(/C=C/C(=O)c2cc(-c3ccc(F)cc3)ccc2O)cc(OC)c1OC`, the growth was 56.3% in the experiment with NCI-H23 lung; 83.5% in the experiment with NCI-H226 lung; 93.6% in the experiment on NCI-H322M lung; 115% in the experiment on HOP-62 NSCLC; 80.6% in the experiment with NCI-H460 lung; 57.8% with HOP-92 NSCLC. In addition, the growth with NCI-H522 lung was 58.7%; with A549/ATCC NSCLC it was 83.5%; with 786-0 renal, 94.1%; in the experiment on COLO 205 colon, 88.2%; with DU-145 prostate, 91.1%; in the experiment on K-562 leukemia, 34.5%. In addition, the growth with MDA-MB-231 breast was 60.7%; in the experiment with RXF 393 renal it was 104%; in the experiment with SF-268 CNS, 85.7%; in the experiment on SF-295 CNS, 95.1%; in the experiment with SF-539 CNS, 89%; with UACC-257 melanoma it was 68.4%. In the experiment on M14 melanoma, the growth is 86.2%.
As for `COc1ccc(/C=C(\c2cc(OC)c(OC)c(OC)c2)c2nnc(-c3cccs3)o2)cc1`, the growth is 76.1% with NCI-H23 lung; 92.5% in the experiment on NCI-H226 lung; 82.7% in the experiment on NCI-H322M lung; 41.3% with HOP-62 NSCLC; 72.7% with NCI-H460 lung; 34.8% in the experiment with HOP-92 NSCLC. Further, the growth in the experiment on NCI-H522 lung is 43.7%; with A549/ATCC NSCLC, 77.5%; in the experiment with 786-0 renal it was 48.9%; in the experiment on COLO 205 colon it was 112%; in the experiment with DU-145 prostate, 77%; in the experiment with K-562 leukemia, 89.5%. Also, the growth in the experiment on MDA-MB-231 breast was 71.7%; in the experiment with RXF 393 renal it was 49.2%; with SF-268 CNS, 42%; in the experiment on SF-295 CNS, 73.4%; with SF-539 CNS it was 47.6%; in the experiment with UACC-257 melanoma, 76.5%. The growth in the experiment on M14 melanoma was 93.2%.
Regarding `COc1cc(-c2n/c(=C\c3c(O)[nH]c4ccccc34)cc3c2=Nc2ccccc2-3)cc(OC)c1OC`, the growth with NCI-H23 lung is 22.9%; in the experiment with NCI-H226 lung, 22%; in the experiment with NCI-H322M lung, 47.3%; in the experiment with HOP-62 NSCLC it was 41.4%; in the experiment on NCI-H460 lung, 3.31% (active); with HOP-92 NSCLC it was 22.9%. In addition, the growth was -7.72% (active) with NCI-H522 lung; 9.21% (active) in the experiment on A549/ATCC NSCLC; 16.7% in the experiment on 786-0 renal; -49.2% (active) in the experiment on COLO 205 colon; 11.5% with DU-145 prostate; 6.57% (active) in the experiment with K-562 leukemia. In addition, the growth is 10.8% in the experiment on MDA-MB-231 breast; -22.3% (active) with RXF 393 renal; 19.3% in the experiment with SF-268 CNS; 8.6% (active) with SF-295 CNS; 1.21% (active) in the experiment on SF-539 CNS; 56.2% with UACC-257 melanoma. Further, the growth in the experiment on M14 melanoma was -5.09% (active).
In the case of `CCOC(=O)c1c(Cl)c2c(n1Cc1cccc(OC)c1)-c1oncc1CC2`, the growth in the experiment on NCI-H23 lung was 50.5%; in the experiment on NCI-H226 lung, 56.9%; in the experiment with NCI-H322M lung, -7.41% (active); with HOP-62 NSCLC, 37.5%; with NCI-H460 lung it was 9.8% (active); with HOP-92 NSCLC, 31%. The growth was 5.7% (active) in the experiment with NCI-H522 lung; 45% in the experiment with A549/ATCC NSCLC; 33.7% in the experiment on 786-0 renal; 19.9% with COLO 205 colon; 21.6% with DU-145 prostate; 17.6% with K-562 leukemia. Besides, the growth with MDA-MB-231 breast was 57.1%; with RXF 393 renal it was 46.5%; with SF-268 CNS it was 44.5%; in the experiment on SF-295 CNS it was -1.65% (active); in the experiment on SF-539 CNS it was 5.6% (active); with UACC-257 melanoma it was 49.1%. In addition, in the experiment with M14 melanoma, the growth was 17.9%.
